Experimental data: the supplement of paper PMC10981050
Values joined by “and” are separate entries in the source; they are usually repeats but may differ in a detail not shown here. Identical values can stand only once.

Key:
Assay in all cases: cell viability relative to vehicle control; higher = less cytotoxic
Settings in all cases: 10 µM
K562 = test system: K562
In short: (§1)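 Mutant clones made by CRISPR editing and their isogenic wild-type counterparts, from four leukaemia lines, were exposed to a single 10 µM dose of each library compound for 48 h. The supernatant was then removed and CellTiter-Glo luminescence was read. Viability was reported as percent of the on-plate vehicle control.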

MARIMO = test system: MARIMO
In short: as §1

MOLM14 = test system: MOLM14
In short: as §1

OCI-AML2 = test system: OCI-AML2
In short: as §1

| SMILES | cell viability (K562; SRSF2 genotype: SRSF2 P95H/wt) | cell viability (K562; SRSF2 genotype: SRSF2 wt/wt) | cell viability (MARIMO; SRSF2 genotype: SRSF2 P95H/wt) | cell viability (MARIMO; SRSF2 genotype: SRSF2 wt/wt) | cell viability (MOLM14; SRSF2 genotype: SRSF2 P95H/wt) | cell viability (MOLM14; SRSF2 genotype: SRSF2 wt/wt) | cell viability (OCI-AML2; SRSF2 genotype: P95H/wt) | cell viability (OCI-AML2; SRSF2 genotype: wt/wt) |
| --- | --- | --- | --- | --- | --- | --- | --- | --- |
| CC(C)Nc1cc(-c2c[nH]c(C(=O)N[C@H](CO)c3cccc(Cl)c3)c2)c(Cl)cn1 | 73.3% and 90.4% | 81.5% | 37.9% | 40% | 48.8% | 34.9% | 41.8% | 37.6% |
| OCCOCCN1CCN(C(c2ccccc2)c2ccc(Cl)cc2)CC1 (stereo not given) [Hydroxyzine 2HCl] | 90.8% and 99.8% | 96.4% | 85.2% | 88.6% | 86.6% | 95% | 95.4% | 86.1% |
| C=C1/C(=C\C=C2/CCC[C@]3(C)[C@@H]([C@H](C)/C=C/[C@H](C)C(C)C)CC[C@@H]23)C[C@@H](O)C[C@@H]1O [Doxercalciferol (Hectorol)] | 81.4% and 88.8% | 86.5% | 69.6% | 46.8% | 68.5% | 70.8% | 55.3% | 73% |
| CC(=O)OCCc1ccc(O)c(O)c1 [Hydroxytyrosol Acetate] | 93.5% and 95.4% | 104% | 85.5% | 98.6% | 95.7% | 103% | 108% | 110% |
| COc1cc(Nc2ncc(F)c(Nc3ccc4c(n3)N(COP(=O)(O)O)C(=O)C(C)(C)O4)n2)cc(OC)c1OC | 97.6% and 98.5% | 97.5% | 107% | 114% | 8.88% | 11.4% | 26.3% | 37% |
| CCC(=O)O[C@]1(C(=O)CCl)[C@@H](C)C[C@H]2[C@@H]3CCC4=CC(=O)C=C[C@]4(C)[C@@]3(F)[C@@H](O)C[C@@]21C [Clobetasol propionate] | 88.3% and 95.4% | 88.2% | 85.1% | 96.7% | 81.2% | 80.8% | 90.5% | 101% |
| N[C@@H]1CCCN(c2c(/C=C3\SC(=O)NC3=O)cccc2-c2ccccc2)C1 | 82.5% and 88.2% | 81.1% | 83.9% | 93% | 90.8% | 105% | 78.6% | 75.1% |
| CN1C(=O)[C@@H](NC(=O)c2n[nH]c(Cc3ccccc3)n2)COc2ccccc21 | 97.3% and 106% | 103% | 103% | 105% | 103% | 106% | 106% | 106% |
| Cc1nnc(NS(=O)(=O)c2ccc(N)cc2)s1 [Sulfamethizole (Proklar)] | 109% and 97.9% | 104% | 107% | 106% | 100% | 107% | 108% | 111% |
| CN(C)c1nc(N(C)C)nc(N(C)C)n1 [Altretamine (Hexalen)] | 99.3% and 102% | 99.7% | 97.3% | 95.2% | 94% | 98.5% | 99.7% | 98.4% |
